This passage reports growth results from PubChem BioAssay (NCI).

About 83,000 compounds went through this panel and 20% of them were active in at least one assay; those are over-represented in the sample as a whole.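 Interpretation: 100, growth as untreated; towards 0, rising growth inhibition; 0, no net growth; 0 to -100, cell death. Compounds scoring below 10 were considered active.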 Unmarked numbers belong to inactive results. Calls of active or inactive are those of the source.

The subject of this test is HL-60(TB) leukemia. Nature of the test: NCI-60 one-dose screen, 48 h (100 = growth as untreated, 0 = no growth, -100 = all killed). As to conditions: 10 µM unless noted.
As to `O=S1(=O)N(Cc2ccccc2)[C@@H](Cc2ccccc2)[C@H](O)[C@H](O)[C@H](Cc2ccccc2)N1Cc1ccccc1`, the growth was -4.17% (active). As for `COc1cc(-c2nc(N=Nc3c(O)[nH]c4ccc(Br)cc34)[nH]c(=O)c2C#N)cc(OC)c1OC`, the figure is 101%; as for `Cc1cc(C)c(NC(=O)c2sc3nc4c(cc3c2N)CCCCCC4)c(C)c1`, -20.2% (active); as for `O=C(/C=C/c1ccc(F)cc1)c1ccc(NC(=O)N2CCN(c3cc4c(cc3F)c(=O)c(C(=O)O)cn4C3CC3)CC2)cc1`, 98.1%.
